High-throughput results from PubChem.
Sm TGR block: inhibitors of Schistosoma mansoni thioredoxin glutathione reductase; Q962Y6; purified TGR, DTNB reduction, TNB absorbance 405 nm; Potency, µM (top dose mostly 114 µM), usual class: inhibitors; 3% of 360,000 active; AID 485364; also: nearly all actives have a fitted effect of over 60% in size
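TGR 20 nM + NADPH 100 uM (dispensed conc.), cpd preinc 15 min RT; start with NADPH (500 uM addition) then DTNB (15 mM addition). Kinetic TNB absorbance, 405 nm filter. Four-parameter Hill fit across titration.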
RE007 growth inh: less growth of the S. pombe RE007 Vpr strain; S. pombe RE007 Vpr strain, BacTiter-Glo ATP luminescence, 24 h; Potency, µM (top dose mostly 92.2 µM), most hits filed as inhibitors; 0.21% of 360,000 active; AID 651644; active = well fitted falling curve with a large enough effect; inconclusive = small, poorly fitted or top-dose-only effect; inactive = no such curve, though single readings can be large or run the other way; also: nearly all actives have a fitted effect of over 50% in size
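Fission yeast strain RE007, carrying one chromosomally integrated HIV-1 vpr copy, was seeded at OD 0.01 in PMG+AL medium with 23 nL pinned compound. After 24 h at 30 °C and 99% humidity, viability was read by BacTiter-Glo luminescence.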
Tb PYK inh: T. brucei pyruvate kinase inhibition; 0.12% of 410,000 active; AID 624173; Q57TT1; TbPYK enzyme, Kinase-Glo Plus ATP luminescence, 45 min; Potency, µM (series often up to 76.8 µM), usual class: inhibitors; also: nearly all actives have a fitted effect of over 50% in size
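T. brucei PYK with substrate was exposed to pin-transferred compounds across a concentration series, then started with 130 uM ADP (final). After 45 min at room temperature, Kinase-Glo Plus luminescence was read, normalized and curve-fitted.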
FMDV inh: blocks foot and mouth disease virus; FMDV antiviral cell-based qHTS; Potency, µM (top dose mostly 57.9 µM), most hits filed as inhibitors; 1.2% of 410,000 active; calls by dose curve; tested in HEK293T cells; also: read-out not given here; nearly all actives have a fitted effect of over 45% in size
Numbers stand for hits; [ ] = another dose, or the depositor's remark. The list is not random: actives were taken first. Their share in the collection is about 3.7%. Unless noted, calls follow the shape of the dose curve; as a rule, active = well fitted curve in the direction sought with a large enough effect; inconclusive = small, poorly fitted or top-dose-only effect, or another doubt; inactive = no such curve, though single readings can be large; an effect the other way counts as inactive or inconclusive.

For Oc1cccc(/C=N/c2c(-c3ccco3)nc3ccccn23)c1 the results were Sm TGR block 35.5µM, RE007 growth inh inactive and Tb PYK inh inactive.
For COc1ccccc1NC(=O)c1c(NCc2ccc(C)o2)sc2c1CCCCC2 the results were Sm TGR block 2µM, Tb PYK inh inconclusive and FMDV inh inactive.
Screening Cc1ccc(C2=Nc3ccccc3N=C(C(Cl)Cl)C2)cc1 returned Sm TGR block 35µM, RE007 growth inh inactive, Tb PYK inh inactive and FMDV inh inconclusive.
`CCN1/C(=C2\SC(=S)N(Cc3ccccc3)C2=O)Sc2ccccc21` gave Sm TGR block inactive, RE007 growth inh inactive, Tb PYK inh inactive and FMDV inh inactive.
`O=C1NC(=O)N(c2ccccc2)C(=O)/C1=C\c1ccc([N+](=O)[O-])s1` gave Sm TGR block 10µM, RE007 growth inh inconclusive, Tb PYK inh inconclusive and FMDV inh inactive.
`COc1ccc(-c2cc(C(=O)NCc3ccco3)c3ccccc3n2)cc1` gave Sm TGR block 40µM, RE007 growth inh inactive, Tb PYK inh inactive and FMDV inh inactive.
For CCOc1ccc(NC(=O)Cn2c(=O)c(CNc3ccc(CC)cc3)cc3cc4c(cc32)OCO4)cc1 the results were Sm TGR block inactive, Tb PYK inh inactive and FMDV inh inactive.
`N=C1C=CC=C2C1=NC1(CCCCC1)N2O` gave Sm TGR block 20µM, RE007 growth inh inactive and Tb PYK inh inactive.
Screening O=C(COC(=O)/C=C/c1ccco1)Nc1ccccc1 returned Sm TGR block 56µM, RE007 growth inh inactive, Tb PYK inh inactive and FMDV inh inactive.
Screening O=C1C=C2C(=CCOC2O)O1 (configuration not stated) returned FMDV inh 14µM.
For CC1(C)O[C@H]2CC(=O)OC[C@]23[C@H]2CC[C@@]4(C)[C@H](c5ccoc5)OC(=O)[C@H]5O[C@]54[C@]2(C)C(=O)C[C@@H]13 the results were FMDV inh inactive.
Screening Cc1ccnn1CC(=O)N1CCOc2c(cc(-c3ncc(C(F)(F)F)cc3Cl)cc2OCC2CCCO2)C1 (configuration not stated) returned FMDV inh inactive.
CC(=O)c1nn(-c2ccc(OC(F)(F)F)cc2)nc1Nc1ccc(C)cc1 was read as Sm TGR block inactive, Tb PYK inh inactive and FMDV inh inactive.
O=C(Cn1ncc2c3ccccc3n(Cc3ccc(Cl)cc3)c2c1=O)NCc1cccs1 was read as Sm TGR block inactive, Tb PYK inh inactive and FMDV inh inactive.
`O=C(COC(=O)C1CC(=O)N(Cc2ccco2)C1)c1ccc(OC(=O)c2ccccc2)cc1` (configuration not stated) gave Sm TGR block 25µM, RE007 growth inh inactive, Tb PYK inh inactive and FMDV inh inactive.
COCCCNC(=O)NC(CCC(C)C)c1c(-n2cccc2)sc2c1CCN(C)C2 (configuration not stated) was read as Sm TGR block inactive, Tb PYK inh inactive and FMDV inh inactive.
Screening C[N+]1(CC2COC(c3ccccc3)(C3CCCCC3)O2)CCCCC1 (configuration not stated) returned Tb PYK inh inactive.
`O=C1CC(c2ccco2)Sc2nc3ccccc3n21` (configuration not stated) gave Sm TGR block 50.1µM, RE007 growth inh inconclusive, Tb PYK inh inactive and FMDV inh inactive.
`CCC(C)NC(=O)CS(=O)Cc1nc(-c2cccc(OC)c2)oc1C` (configuration not stated) gave Sm TGR block 28µM, RE007 growth inh inactive, Tb PYK inh inactive and FMDV inh inactive.
Screening Cc1cccc(C(=O)NC(=S)Nc2ccc(N3CCOCC3)cc2)c1 returned Sm TGR block 14.1µM, RE007 growth inh inactive, Tb PYK inh inactive and FMDV inh inactive.
Screening Cc1cccc(-c2nc(S(=O)(=O)c3ccccc3)c(N3CCOCC3)o2)c1 returned Sm TGR block 44.7µM, RE007 growth inh inactive, Tb PYK inh inactive and FMDV inh inactive.
For O=C(CCl)N(c1ccccc1)c1ccccc1 the results were Sm TGR block 1.3µM, RE007 growth inh inactive, Tb PYK inh inactive and FMDV inh 14µM.
`COc1ccc(Br)cc1CNC(=O)CCCn1c(=O)c2cccn2c2cccnc21` gave Sm TGR block inactive, Tb PYK inh inactive and FMDV inh inactive.
`COc1ccccc1N1CCN(C(=O)CSc2nnc3n2C(C)(C)Cc2ccccc2-3)CC1` gave Sm TGR block inactive, RE007 growth inh inactive, Tb PYK inh inconclusive and FMDV inh 16µM.
For C=C1C(=O)[C@]23C[C@H]1CC[C@H]2[C@]1(C)[C@@H](OC(C)=O)CC[C@@](C)(C(=O)O)[C@H]1C[C@@H]3OC(C)=O the results were RE007 growth inh inactive, Tb PYK inh inactive and FMDV inh inconclusive.
Screening Cc1ccc(-c2nc(CS(=O)CC(=O)NCc3ccc4c(c3)OCO4)c(C)o2)cc1 (configuration not stated) returned Sm TGR block 22µM, RE007 growth inh inactive, Tb PYK inh inactive and FMDV inh inactive.
`Cn1nnnc1SCC(=O)NCC(=O)c1ccccc1` gave Sm TGR block 20µM, RE007 growth inh inactive, Tb PYK inh inconclusive and FMDV inh inactive.
`CCOC(=O)c1c(NC(=O)C(C)Sc2cn(CCNC(=O)c3ccc(OC)cc3)c3ccccc23)sc2c1CCC2` (configuration not stated) gave Sm TGR block inactive, Tb PYK inh inactive and FMDV inh inactive.
`O=C(CCN1CCOCC1)c1ccc(Cl)cc1` gave Sm TGR block inactive, RE007 growth inh 40µM, Tb PYK inh inactive and FMDV inh inactive.
COc1cc2c(cc1OC)CN(C1CCCN(Cc3cccc(C(C)=O)c3)C1)CC2 (configuration not stated) was read as RE007 growth inh inactive, Tb PYK inh inactive and FMDV inh inactive.
`O=C(CS(=O)Cc1ccco1)NCC=CCOc1cc(CN2CCCCC2)ccn1` (configuration not stated) gave Tb PYK inh inactive.
`Cc1ccc(/C=c2\sc3nc(-c4ccco4)nn3c2=O)o1` gave Sm TGR block 8.91µM, RE007 growth inh inactive, Tb PYK inh inactive and FMDV inh inactive.
`O=C(c1cc(-c2ccco2)nn1-c1cccc(Cl)c1)N1CCCCC1` gave Sm TGR block 7.1µM, RE007 growth inh inactive, Tb PYK inh 10µM and FMDV inh inactive.
Screening Nn1cnnc1SCC(=O)Nc1ccc(C2CCCCC2)cc1 returned Sm TGR block inactive, RE007 growth inh inactive and Tb PYK inh inactive.
`CCc1c(C)nc2nncn2c1Nc1cccc(C)c1` gave Sm TGR block inactive, Tb PYK inh inactive and FMDV inh inactive.
Screening Cc1ccsc1C1NC(=O)c2c(sc3c2CCCC3)N1 (configuration not stated) returned Sm TGR block 35µM, RE007 growth inh inconclusive, Tb PYK inh inactive and FMDV inh inactive.
NC(=O)c1ccc(N2CCN(S(=O)(=O)c3ccccc3)CC2)c([N+](=O)[O-])c1 was read as Sm TGR block inactive, RE007 growth inh inactive, Tb PYK inh inactive and FMDV inh 16µM.
Screening Cn1c(=S)oc2ccccc21 returned Sm TGR block inactive, RE007 growth inh inactive, Tb PYK inh inactive and FMDV inh inactive.
For Cc1ccc(-c2ccnc(-n3ncc(C(=O)N4CCCCC4c4cccnc4)c3C3CC3)n2)o1 (configuration not stated) the results were FMDV inh inactive.
